The list is not random: actives were taken first. Their share in the collection is about 19%.
IL1B secr inh = blocks inflammasome-driven IL-1 beta release; THP-1 LPS/ATP IL-1B secretion, AlphaLISA, 16 h; stronger effect = lower value; activity change, % at 57.5 µM; 360,000 compounds, 4.7% hits; in the data active means activity change below about -50%; inconclusive means mostly about -30% to -49%; further: on the % scale 0 is the no-effect control and ±100 the full control effect
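THP-1 cells pretreated 1 hr with compounds (up to 57.5 uM final), then stimulated with LPS (250 ng/mL final) plus ATP (1.25 mM final); secreted IL-1B measured by AlphaLISA after 16 hr, decreased signal indicating inhibition.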
TGFb SMAD3 inh = TGF-b pathway inhibition | HepG2 CAGA-GFP TGF-b/SMAD3 reporter, GFP fluorescence, 18 h; TGF-beta stimulated, 500 pg/mL final | 410,000 compounds, 1.2% hits | Potency, µM (doses to about 46.1 µM), for inactives: top-dose activity, negative = inhibition, hits mostly inhibitors; further: potency means the concentration at half of the fitted maximal effect; on the % scale 0 is the no-effect control and ±100 the full control effect; nearly all actives have a fitted effect of over 65% in size
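First, reporter cells (HEPG2 CAGA-GFP) rested 2 h at 37 degrees C. Next, compounds were pinned in and TGF-beta added to 500 pg/mL final. After 18 h, GFP was imaged per cell and summed per well.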
DT40 TDP1 no CPT = qHTS for Inhibitors of human tyrosyl-DNA phosphodiesterase 1 (TDP1): qHTS in cells in absence of CPT; DT40 Tdp1-/- hTDP1 cells, no CPT, ATP luminescence, 48 h; Potency, µM (top dose mostly 46.2 µM), without a hit: at the top dose activity change, negative = growth inhibition, usual class: inhibitors; 420,000 compounds, 15% hits; AID 686978, 2013; further: potency means the concentration at half of the fitted maximal effect; on the % scale 0 is the no-effect control and ±100 the full control effect; nearly all actives have a fitted effect of over 55% in size
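Compound effects on proliferation are scored in DT40 Tdp1-/-;hTDP1 cells in the absence of CPT. ATP levels (CellTiter-Glo luminescence) are recorded after a ≥48 hr, 37 °C incubation.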
S-ASM inh = blocks human secretory acid sphingomyelinase; P17405; placental ASM, HMU-PC fluorogenic substrate, 60 min; Potency, µM (series often up to 57.5 µM), for the others: at the highest dose activity change, negative = inhibition, hits mostly inhibitors; 340,000 compounds, 0.006% hits; further: potency means the concentration at half of the fitted maximal effect
Target sequence (P17405 47-631 limits assumed): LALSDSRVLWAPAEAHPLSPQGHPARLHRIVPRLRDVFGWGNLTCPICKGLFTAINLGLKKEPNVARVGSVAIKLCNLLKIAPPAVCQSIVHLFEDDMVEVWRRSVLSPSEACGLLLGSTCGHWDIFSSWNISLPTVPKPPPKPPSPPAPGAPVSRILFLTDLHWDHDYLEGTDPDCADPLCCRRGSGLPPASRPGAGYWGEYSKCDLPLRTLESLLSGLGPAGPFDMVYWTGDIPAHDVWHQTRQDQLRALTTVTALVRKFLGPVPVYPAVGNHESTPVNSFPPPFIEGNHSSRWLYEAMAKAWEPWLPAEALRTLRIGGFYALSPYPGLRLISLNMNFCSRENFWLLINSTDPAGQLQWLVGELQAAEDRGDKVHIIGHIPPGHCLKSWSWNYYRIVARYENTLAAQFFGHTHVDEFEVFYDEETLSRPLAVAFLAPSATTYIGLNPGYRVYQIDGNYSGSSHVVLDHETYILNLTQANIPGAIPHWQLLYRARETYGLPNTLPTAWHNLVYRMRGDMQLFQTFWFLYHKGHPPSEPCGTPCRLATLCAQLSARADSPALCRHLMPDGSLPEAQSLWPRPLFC
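Human placenta-derived ASM enzyme was preincubated with compound for 10 minutes at room temperature, then given fluorogenic substrate HMU-PC0 (9 uM final) for 60 minutes at 37 °C; a pH 10 stop preceded fluorescence reading at Ex 386/Em 447 nm.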
DT40 TDP1 CPT = growth inhibition of DT40 Tdp1-/-;hTDP1 cells with camptothecin (screen for TDP1 inhibitors) | 420,000 compounds, 12% hits | chicken DT40 Tdp1-/-;hTDP1 cells + 20 nM CPT, ATP luminescence, 48 h | Potency, µM (top dose mostly 46.2 µM), for inactives: at the top dose activity change, negative = growth inhibition, hits mostly inhibitors | AID 686979; further: potency means the concentration at half of the fitted maximal effect; on the % scale 0 is the no-effect control and ±100 the full control effect; nearly all actives have a fitted effect of over 55% in size
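Chicken DT40 Tdp1-/- cells complemented with human TDP1, 400 cells/well, exposed to compounds plus 20 nM camptothecin for at least 48 h at 37 C; viability read as ATP content by CellTiter-Glo luminescence.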
HepG2 tox = counter-screen for TGF-b inhibitors: cytotoxicity in HepG2 cells | HepG2 CAGA-GFP viability, ATP luminescence, 18 h | Potency, µM (series often up to 46.1 µM), inactives show at the highest dose activity change, negative = cytotoxicity, most hits filed as cytotoxic | 410,000 compounds, 0.76% hits | AID 588856; further: potency means the concentration at half of the fitted maximal effect
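HepG2 CAGA-GFP cells (1000/well, DMEM with 1% FBS) received compound, then TGF-beta at 500 pg/mL final, and were incubated 18 hours at 37 degrees C. Viability was read by CellTiter-Glo luminescence. Media-only wells were set as complete cell-killing and DMSO as no toxicity.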
* = called active by the depositor; ? = inconclusive; . = no result given; [ ] = remark or other dose. Unless noted, the call rests on the fitted dose curve; in most records, active means well fitted curve in the direction sought with a large enough effect; inconclusive means small, poorly fitted or top-dose-only effect, or another doubt; inactive means no such curve, though single readings can be large; an effect the other way counts as inactive or inconclusive.

SMILES	IL1B secr inh	TGFb SMAD3 inh	DT40 TDP1 no CPT	S-ASM inh	DT40 TDP1 CPT	HepG2 tox
COc1ccc(CNC(=O)C2CCN(S(=O)(=O)c3c(C)noc3/C=C/c3cccs3)CC2)cc1	.	-7%	-27%	.	-23%	-26%
COc1cc(OC)cc(-c2nnc(NC(=O)CCS(=O)(=O)c3ccc(F)cc3)o2)c1	-66*	?	?	2%	?	-14%
COc1cccc(NC(=O)CN(C)C(=O)c2ccc(N3CCCCC3)c([N+](=O)[O-])c2)c1	22	?	?	-18%	?	-28%
COc1ccc(Cl)cc1-c1cc2c(c(OC)c1)OCCN(Cc1cccn1-c1nccs1)C2	.	.	0%	.	0%[9.04 µM]	.
Cc1cc2oc(=O)cc(CN3CCCC3)c2cc1Cl	23	?	-27%	.	-25%	0%
CCOc1ccccc1NC(=O)Cn1nnc2sc(-c3ccccc3)cc2c1=O	.	-3%	?	.	-14%	-12%
Cc1cc(C)nc(-n2ncc3c2CC(C)CC3=O)n1 (stereo not given)	13	0%	2%	0%	-7%	14%
C=C(C)CC1(NC(C)c2ccccc2)CCCCC1 (stereo not given)	12	-43%	?	1%	23µM*	-10%
CCN(CC(=O)Nc1ccc2c(c1)OCCO2)C(=O)/C=C/c1ccc([N+](=O)[O-])cc1	-6	-5%	1%	-1%	0%	-5%
COc1cc(NC(=O)c2nn(C)c3c2CS(=O)(=O)c2ccccc2-3)cc(OC)c1	0	14%	16µM*	-7%	?	-8%
CCC(=O)N1CCc2cc(CNS(=O)(=O)c3ccc(C(C)C)cc3)ccc21	.	?	?	.	?	-6%
C=CCn1cn[nH]c1=S	26	4%	0%	1%	5.2µM*	3%
O=S1(=O)CC(N2CCN(Cc3ccccc3F)CC2)CN1Cc1cn(Cc2ccc(C(F)(F)F)cc2)nn1 (stereo not given)	-21	.	9.2µM*	.	13µM*	.
Clc1cc(/C=N\NC2=NCCN2)cc(Cl)n1	9	3%	?	-3%	-21%	-3%
CCOC(=O)Nc1sc(C)nc1-c1ccccc1	-6	5%	-4%	4%	10%	5%
CCOC(=O)C1(CCCc2ccccc2)CCN(Cc2cn(CC)nc2C)CC1	-77*	-29%	?	0%	?	-32%
Nc1ccccc1C(=O)/C=C/c1ccc2c(c1)OCO2	-3	?	?	-17%	?	-16%
Cc1ccccc1N1CCN(C2CCCN(C(=O)c3csc(C(C)C)n3)C2)CC1 (stereo not given)	-8	?	?	2%	?	-24%
CCC(C)c1ccccc1NC(=O)C1CCCO1 (stereo not given)	7	3%	-14%	2%	-10%	-12%
Cc1nc(NC(=O)c2ccco2)sc1-c1csc(Nc2ccc(Cl)cc2)n1	-9	-12%	16µM*	?	21µM*	-27%
COc1cccc(C(=O)Nc2ccc(NC(=O)c3ccco3)nc2)c1	2	-9%	?	0%	-14%	-9%
COc1ccc(/C=N/NC(=S)Nc2cc(C(F)(F)F)ccc2Cl)cc1	12	9%	?	6%	?	0.63µM*
CCCCN1C[C@H](CSC)[C@@H](CC(=O)Nc2ccc(Br)cc2)C1=O	-11	-14%	23µM*	.	?	-35%
O=C(O)c1c[nH]c2ccc(F)cc2c1=O	-5	-13%	-23%	1%	1%	-12%
Cc1ccc(-n2nc(CO)c(C(=O)NCCCCc3ccccc3)n2)cc1	.	-13%	?	.	-25%	2%
SMILES	IL1B secr inh	TGFb SMAD3 inh	DT40 TDP1 no CPT	S-ASM inh	DT40 TDP1 CPT	HepG2 tox
CCCS(=O)(=O)N1CCN(Cc2ccc3c(c2)c2ccccc2n3CC)CC1	?	-5%	?	-5%	21µM*	2%
Cn1c(=O)c2cc(NC(=O)CCc3ccccc3)ccc2n1Cc1cccc(C(F)(F)F)c1	9	-4%	13µM*	.	16µM*	5%
O=C(NC1CCN(Cc2ccccc2)CC1)c1c(Cl)cccc1Cl	-14	0%	-1%	-1%	4%	-14%
COc1ccc(C)cc1NC(=O)C1CCCN(c2ncnc3onc(C)c23)C1 (stereo not given)	.	?	16µM*	.	?	-6%
CCn1cc(C(=O)N[C@H](C)c2ccccc2)c(=O)c2cc(F)c(N3CCN(C)CC3)cc21	-74*	?	?	-4%	?	-32%
CC(C)Cn1c(N)c(C(=O)COC(=O)C2Cc3ccccc3CN2S(C)(=O)=O)c(=O)n(C)c1=O (stereo not given)	-9	?	5.2µM*	-1%	6.5µM*	-29%
Cc1ccc(Oc2nc3ccccn3c(=O)c2/C=C(\C#N)c2nc3ccccc3s2)c(C)c1	.	-17%	4.1µM*	.	12µM*	3%
CCOC(=O)C1CCN(C(=O)Cn2nc(CC)n3c(cc4sccc43)c2=O)CC1	.	?	18µM*	.	?	4%
CCOC(=O)COc1ccc2c(C)c(CCN(CC)CC)c(=O)oc2c1	.	.	-3%	.	6%	.
Cc1ccc(NC(=O)c2cnccn2)cc1S(=O)(=O)N1CCCCCC1	14	-9%	23µM*	0%	?	-3%
Cc1ccc(CCNc2ncnc3onc(-c4ccc(Cl)cc4)c23)cc1	.	25%	26µM*	.	?	7%
CSc1ncnc2c1ncn2CCCN1CCN(Cc2cccc3ccccc23)CC1	?	-16%	23µM*	.	?	-34%
Cc1cc2ccccc2c(=O)n1CC(=O)N1CCN(c2cccc(Cl)c2)CC1	-3	-9%	-25%	-4%	-1%	-30%
C[N+](C)(C)C/C=C1/COCO1	-9	12%	?	-1%	18µM*	-1%
O=C(C1CCN(c2nc3ccccc3[nH]2)CC1)N1CCN(c2ccccc2)CC1	.	1%	?	.	?	-1%
CCc1ccc(NC(=S)/N=C(\N)Nc2nc(C)c3cc(CC)ccc3n2)cc1	-64*	?	?	-3%	?	-4%
Cc1ccc(-c2nc3cc(NC(=O)c4cc(Br)ccc4Cl)ccc3o2)cc1	.	-11%	4.6µM*	.	5.8µM*	-15%

Assay outcomes: PubChem BioAssay, National Center for Advancing Translational Sciences (NCATS)
